Screening data (PubChem)
Many of the other results were omitted from the sample, so hits are more common in it than they were.
FECH block: human FECH heme synthesis enzyme inhibition; purified FECH, Ni-mesoporphyrin absorbance 550 nm; actives 3.3% (n = 20,000); calls only at 10 µM (by protocol);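 active = enzyme reaction rate more than 3 SD below the solvent-only control wells on the same plate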;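 note: lower slope than DMSO wells means FECH inhibition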
Target sequence (P22830 whole entry, looked up): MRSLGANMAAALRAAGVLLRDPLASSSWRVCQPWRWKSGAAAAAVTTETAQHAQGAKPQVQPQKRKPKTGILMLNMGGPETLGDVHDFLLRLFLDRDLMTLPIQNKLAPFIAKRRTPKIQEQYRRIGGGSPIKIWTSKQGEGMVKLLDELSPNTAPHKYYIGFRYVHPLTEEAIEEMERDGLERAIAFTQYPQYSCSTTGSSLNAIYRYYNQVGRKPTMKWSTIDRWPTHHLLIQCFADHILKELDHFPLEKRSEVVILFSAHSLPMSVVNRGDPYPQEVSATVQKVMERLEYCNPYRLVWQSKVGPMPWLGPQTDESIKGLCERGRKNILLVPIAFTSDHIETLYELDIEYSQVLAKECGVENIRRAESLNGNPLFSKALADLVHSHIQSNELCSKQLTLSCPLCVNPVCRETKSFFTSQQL
Starred values were filed as active, the others as inactive; i = inactive; + = active, no number.

SMILES	FECH block
CC(=O)N1c2ccc(S(=O)(=O)N3CCCCC3)cc2CC1C(=O)Nc1ccncc1 (stereo not given)	i
CCCc1cnc(C)nc1-c1cccc(NC(C)=O)c1	+
Cc1ccc(C(C)NC(=O)CN2CCC(O)(Cn3ccnc3)CC2)cc1 (stereo not given)	i
CNC(=O)c1ccc(Cn2c(=O)c3cc(OC)c(OC)cc3n(CC(=O)N3CCC(C)CC3)c2=O)cc1	+
CCc1ccccc1NC(=O)c1cccc(NC(=O)C2C=CCN2)c1 (stereo not given)	i
COc1ccc(C(=O)Nc2ccccc2SCc2cc(=O)n3c(ncn3C(C)C)n2)cc1	i
CCCn1c(CNS(=O)(=O)c2ccc(Cl)cc2)nc2cccnc21	i
COc1ccccc1N1CCN(Cc2cc(=O)n3[nH]c(NCc4ccc(Cl)cc4)nc3n2)CC1	i
Cc1ccc(Cl)cc1NC(=O)CN1CCN(Cc2ccc(F)cc2Cl)S1(=O)=O	i
Cc1cc2nc(COc3ccc(Cl)cc3NC(=O)c3ccc(F)cc3)cc(=O)n2o1	i
Cc1ccc(-n2ccnc2-c2ccc(C#CCCO)cc2)c(O)c1	i
CCc1ccccc1NC(=O)C(=O)N1CCN(C)C2(CCN(C)CC2)C1	i
CCCc1cc(=O)n2[nH]c(CNc3ccc(C)c(Cl)c3)nc2n1	+
Cc1ccc(CNc2nc(-c3nnc(-c4ccc(C)cc4)o3)nc3ccccc23)cc1	i
CC(=O)NCCc1cn(-c2ccc(-c3ncc(C)cn3)cc2)cn1	i
CCOC(=O)c1ccc(NC(=O)CN2CCCN(Cc3cccc(F)c3)S2(=O)=O)cc1	i
O=S(=O)(NCc1cnn2ccccc12)c1ccccc1F	i
CCCC(C)CN1CCC(n2cc(CN(C)C)nn2)CC1 (stereo not given)	+
COc1cccc(-c2cc(N3CCN(S(=O)(=O)c4ccc(Br)cc4)CC3)ncn2)c1	i
CCc1c(C)nc2ncnn2c1Sc1ccccc1NC(=O)Nc1ccc(C)cc1	i
COc1ccc(Nc2cc(C)nc(N3CCN(S(=O)(=O)c4ccc(F)cc4)CC3)n2)cc1	i
CCN(CC)CCNC(=O)CC1CCN(S(=O)(=O)c2ccc(C)cc2)CC1	i
O=C(CNCC(c1ccco1)N1CCCC1)Nc1cnccn1 (stereo not given)	i
CCc1c(C)nc2ncnn2c1Sc1ccccc1NC(=O)c1cccc(F)c1	i
CN(Cc1cccc(C(=O)Nc2nccs2)c1)Cc1cnccn1	+
SMILES	FECH block
COC(=O)[C@@H]1C[C@@H](O)CN1Cc1c(C(=O)N2CCCC2)nc2sccn12	i
Cc1cccc(-c2ccc(N3CCC(C(=O)NC(C)C)CC3)nn2)c1	i
CC(C)(C)Cc1[nH]cnc1-c1ccccc1	i
CCOc1c(NCc2ccc(C)cc2)c(=O)c1=O	i
CCc1c(C)nc2ncnn2c1Sc1ccc(NC(=O)NCc2ccc(F)cc2)cc1	i
COc1ccc(N2CCN(CCCNC(=O)c3cccn3-c3nnc(N4CCCCC4)s3)CC2)cc1	i
Cc1cc(N(C)C)nc(N2CCN(S(=O)(=O)c3ccccc3)CC2)n1	+
Cc1nc2c(c(NCCc3csc(-c4cccnc4)n3)n1)CCNC2	i
Cc1cccc(C(C)C)c1NC(=O)CN1c2ccc(Br)cc2-c2ccccc2S1(=O)=O	i
Cc1ccc(NS(=O)(=O)c2ccc(N)c(S(N)(=O)=O)c2)cc1	+
COC(=O)Cc1cnc(NC(=O)CN2CCc3c([nH]c4ccccc34)C2)s1	i
CCc1nc(NC(=O)NCc2cccc(C)n2)nn1C	i
COc1cccc(-c2cc(N3CCN(S(=O)(=O)c4ccccc4)CC3)ncn2)c1	+
Cc1cccc(CN2CC(=O)N(Cc3ccc(Cl)cc3)c3ccccc3S2(=O)=O)c1	i
Cc1cccc(NC(=O)CN2CCN(Cc3ccccc3Cl)S2(=O)=O)c1C	i
O=S(=O)(Cc1ccccc1)NCCn1c(-c2ccccc2)nc2cccnc21	i
Cc1ccc(C(=O)Nc2ccc(C(=O)N(C)Cc3ncc[nH]3)cc2)o1	i
COc1cccc(-c2nc(CSc3nc(-c4cccnc4)cc(=O)[nH]3)c(C)o2)c1OC	i
OCc1cc(-c2ccc(-c3nc(CCCc4ccccc4)no3)cn2)ccc1F	i
COc1cccc(C(=O)Nc2ccc(Nc3nc(C)cc(N4CCCC4)n3)cc2)c1OC	i
CCCc1c(C)nc2ncnn2c1Sc1ccccc1NC(=O)c1ccco1	i
Cc1cc(C)cc(NC(=O)CN2C(=O)CN(C)C(=O)c3ccccc32)c1	i
Cc1cc(N(C)Cc2ncccc2C)nc(-c2ccccc2)n1	i
CNC(=O)c1[nH]cnc1C(=O)NCc1ccccc1	+
CCc1c(C)nc2ncnn2c1Sc1ccc(NC(=O)c2cc(OC)c(OC)c(OC)c2)cc1	i
